Assay outcomes: PubChem, several laboratories
NR5A2 inv ag: LRH-1 (NR5A2) inverse agonists, primary screen, cell-based, luminescence, HEK293T, StAR-luciferase reporter; Nuclear receptor subfamily 5 group A member 2 (Homo sapiens), O00482; LRH-1 transfected, 24 h; inhibition, % at 3.6 µM; 360,000 compounds, 0.13% hits; AID 602396, 2012;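 active means inhibition above the mean inhibition of all tested compounds plus 3 SD, cut at about 73% in these data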;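 further: 0% = DMSO wells and 100% = reporter-only cells lacking LRH-1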
Target sequence (O00482 whole entry, looked up): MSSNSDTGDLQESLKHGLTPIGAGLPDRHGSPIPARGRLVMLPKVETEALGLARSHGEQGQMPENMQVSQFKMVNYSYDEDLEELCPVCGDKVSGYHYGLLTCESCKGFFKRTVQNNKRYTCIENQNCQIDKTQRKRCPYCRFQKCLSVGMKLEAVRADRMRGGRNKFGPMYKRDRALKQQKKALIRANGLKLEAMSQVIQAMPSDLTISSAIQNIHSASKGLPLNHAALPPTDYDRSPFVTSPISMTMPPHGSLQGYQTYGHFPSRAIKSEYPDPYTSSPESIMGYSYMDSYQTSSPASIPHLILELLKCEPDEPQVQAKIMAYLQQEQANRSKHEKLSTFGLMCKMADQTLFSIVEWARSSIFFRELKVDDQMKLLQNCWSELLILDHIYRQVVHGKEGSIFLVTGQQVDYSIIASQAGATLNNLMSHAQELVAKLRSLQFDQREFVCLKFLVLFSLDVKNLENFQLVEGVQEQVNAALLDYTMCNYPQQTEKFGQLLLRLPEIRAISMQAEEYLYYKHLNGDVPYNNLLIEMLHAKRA
SRC3 inh: SRC3 coactivator transcriptional activity inhibitors, primary screen, cell-based, luminescence. Nuclear receptor coactivator 3 (Homo sapiens), Q9Y6Q9. HEK293 GAL4-SRC3 luciferase reporter. inhibition, % at 3.6 µM. 360,000 compounds, 0.17% hits;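 active means inhibition above a per-campaign cutoff, the mean of all compounds plus 3 SD, cut at about 60% in these data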;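 further: 0% = DMSO-treated cells and 100% = gossypol-treated cells at 36 µM; higher means less SRC3-driven luciferase light from the GAL4 reporter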
NCOA2 inhibitor: inhibition of GAL4-SRC2 driven luciferase reporter, primary screen, SRC2 inhibitor project, cell-based, luminescence; inhibition, % at 9 µM; HEK293 GAL4-SRC2 luciferase reporter; 370,000 compounds, 0.17% hits; Nuclear receptor coactivator 2 (Homo sapiens), Q15596;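 active means inhibition above the mean inhibition of all tested compounds plus 3 SD, set per campaign, cut at about 52% in these data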;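 further: 0% = DMSO treated cells and 100% = cells given Gossypol at 36 µM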
NCOA1 inh: SRC1 coactivator transcriptional activity inhibitors, primary screen, cell-based, luminescence; inhibition, % at 3.6 µM; Nuclear receptor coactivator 1 (Homo sapiens), Q15788; HEK293 GAL4-SRC1 luciferase reporter; 360,000 compounds, 0.12% hits;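 active means inhibition above the campaign mean plus 3 SD, with each screening campaign given its own cutoff, cut at about 60% in these data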;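 further: 0% = DMSO treated cells and 100% = gossypol at 36 µM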
Gli-Sufu antag: Gli-Sufu pathway antagonists, primary screen, luciferase luminescence, Sufu-KO-LIGHT cells, uHTS; Sufu-KO-LIGHT fibroblasts, Gli luciferase reporter luminescence; inhibition, % at 5 µM; 340,000 compounds, 0.74% hits; AID 588413, 2011;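 active means inhibition above about 55%, limit read from the data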;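 further: 0% = DMSO-treated cells and 100% = wells with medium but no cells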
Shn3 3UTR inh: reduction of Shn3 3'UTR firefly luciferase signal, primary screen, Schnurri-3 inhibitor project, cell-based, Clone20 osteoblasts, set 2. Clone20 osteoblast Shn3 3'UTR firefly luciferase, 24 h. inhibition, % at 12.5 µM. 360,000 compounds, 0.52% hits;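 active means mean inhibition of at least 75% with every replicate also reaching 75%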;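 further: 0% = median of neutral control wells and 100% = pilot-screen positive control compound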
* marks the source's active call; other numbers are inactive results; ? = inconclusive; . = not tested or not shown. Most compounds without a hit are left out; they make up all but 1.1% or so of the library.

SMILES	NR5A2 inv ag	SRC3 inh	NCOA2 inhibitor	NCOA1 inh	Gli-Sufu antag	Shn3 3UTR inh
CN(C)C(CNC(=O)c1cccc(S(=O)(=O)N2CCN(c3ccccc3)CC2)c1)c1ccccc1 (stereo unspecified)	-3.5	6.1	-5.4	-32.3	29.1	78.0
Oc1c(N=Nc2ccccn2)ccc2ccccc12	-3.1	-50.4	-21.4	-44.7	81.8*	47.3
CC(C)(C)c1ccc(C(=O)N2CCCCCC2=O)cc1	57.3	50.8	86.9*	43.9	43.4	.
CCCCCCCCNc1ncnc2ccccc12	52.8	20.4	.	27.1	81.6*	70.5
COc1ccc(CNCCC(c2ccc(OC(C)C)cc2)c2ccccc2OC)cc1 (stereo unspecified)	1.5	2.6	13.9	-13.1	19.4	96.5*
Cc1cccc(C(=O)Nc2ccc(C(=O)/C=C/c3cccnc3)cc2)c1	0.0	-46.9	-29.7	-33.0	8.8	96.9*
O=C(CC(c1ccccc1)c1cc(Br)ccc1O)NCCN1CCOCC1 (stereo unspecified)	21.6	7.3	-0.1	1.0	5.7	8.9
CCN1/C(=C/c2ccc3cc(C)cc(C)c3[n+]2CC)Sc2cc(C)ccc21	66.5	43.7	-47.3	24.5	90.1*	65.0
COC(=O)C1CN(Cc2cn(Cc3ccc(C)cc3)nn2)CCS(=O)(=O)N1Cc1ccc(Cl)cc1 (stereo unspecified)	.	.	19.9	.	.	.
O=C(Nc1cccc(Cl)c1Cl)C1CC(=O)N(c2ccc(Br)cc2)C1 (stereo unspecified)	-4.7	13.7	-3.6	-3.5	-7.8	86.7*
CSc1nc(O)c(/C=C2\C=Nc3ccccc32)[nH]1	-38.4	-25.7	-53.6	-78.0	5.8	-63.7
CCN(CC)C(=O)COc1ccc(/C(C)=N/NC(=O)c2ccccc2-n2cccc2)cc1	3.0	8.6	12.8	-0.1	-5.2	-2.5
COc1cc(/C=N/O)ccc1OCc1ccc(C(=O)O)cc1	-213.9	-84.5	-43.6	-134.8	-117.5	90.3*
O=C(Nc1nc(-c2ccccn2)cs1)c1ccc(Br)s1	-0.5	8.0	13.5	9.7	82.4*	93.2*
O=S1(=O)CC2c3ccccc3CN2CN1Cc1ccccc1 (stereo unspecified)	.	.	-6.8	.	.	.
COc1ccc(NC(=O)/C(Cl)=C(/Cl)S(=O)(=O)Cc2ccccc2)cn1	32.4	40.6	69.3*	-86.5	19.6	97.3*
CCN1/C(=C/c2ccc3cccc(C)c3[n+]2CC)Sc2ccccc21	69.3	52.8	-6.0	42.5	87.7*	50.6
CC(C)c1nnc(NC(=O)c2nc(S(=O)(=O)Cc3ccc(F)cc3)ncc2Cl)s1	-4.9	-10.0	16.8	-104.2	30.7	98.4*
Cc1ccc(-c2nc3cccnc3o2)cc1NC(=O)COc1ccc(C(C)(C)C)cc1	12.7	4.6	-4.9	-24.4	2.3	94.6*
CC(=O)OCn1ncc(N2CCOCC2)c(Br)c1=O	2.5	-3.4	-13.8	2.5	18.0	-4.2
O=C(CCC1CCCC1)Nc1ccc(C(=O)NCc2cccnc2)cc1	74.2*	42.7	35.7	42.9	26.1	50.0
CC(=O)c1sc(NC(=O)C2(F)C(F)(F)C(F)(F)C(F)(F)C(F)(F)C2(F)F)nc1C	37.5	35.8	33.9	40.6	74.6*	1.7
O=C(Nc1ccncc1)Nc1cccc(Cl)c1	-6.1	-39.0	-8.8	-60.4	-5.9	19.2
c1ccc(Cn2ccc3ccc(-c4ccc5ccn(Cc6cccc(-c7cccs7)c6)c5c4)cc32)cc1	.	.	14.2	.	.	.
CC(=O)c1sc(NC(=O)C=C(C)C)nc1C	-24.1	-35.8	-45.7	-31.7	-3.6	-24.2
SMILES	NR5A2 inv ag	SRC3 inh	NCOA2 inhibitor	NCOA1 inh	Gli-Sufu antag	Shn3 3UTR inh
Cc1ccc(S(=O)(=O)Nc2cccc3cccnc23)cc1	14.5	-35.0	-48.7	-60.0	63.4*	26.5
CCOC(=O)[C@@]12CCCC3=C1N(CCC3)C(=O)[C@H]2CC(=O)NCCCOC	.	.	-11.4	.	.	.
Cc1cc(NCCCCCCCNc2cc(C)nc3cc([N+](=O)[O-])ccc23)c2ccc([N+](=O)[O-])cc2n1	53.7	-5.8	-24.9	8.0	12.8	86.3*
Cc1cc(C2=NNC(=NC3CC3)SC2)c(C)n1-c1c(C)n(C)n(-c2ccccc2)c1=O	-23.9	12.2	-0.5	10.0	12.4	-28.4
COC(=O)CCn1nnc(-c2ccc(C(C)C)cc2)n1	49.1	43.7	85.7*	50.6	56.7*	70.0
O=c1c2ccccc2c(C=Nc2ccccc2O)c(O)n1-c1nccs1	44.6	-6.3	-4.8	-45.2	1.9	86.6*
Cc1ccc(-c2c(NC(=O)c3cccc(C)c3)nc3ncccn23)cc1	.	.	3.7	.	.	.
CN1CCN(c2ccc(-c3ccc4ccccc4n3)cc2)CC1	73.7*	79.5*	75.6*	79.3*	88.4*	?
O=C(/C=C/Nc1ccccc1Br)c1ccccn1	41.6	59.3	81.1*	43.3	-75.5	89.8*
COc1ccc(C(=O)Nc2cc([N+](=O)[O-])ccc2N2CCN(C)CC2)cc1	15.4	8.1	-0.7	-23.0	6.1	-1.0
COC(=O)[C@@]12CCCCC3=C1N(CCC3)C(=O)[C@H]2CC(=O)NCC1CCCCC1	.	.	-3.3	.	.	.
COc1cccc(-n2nnnc2S(C)(=O)=O)c1	18.3	37.3	.	-44.0	-0.1	96.5*
O=C(NC1CCCCN(Cc2cccc(C(F)(F)F)c2)C1=O)c1c(F)cccc1F (stereo unspecified)	.	.	5.6	.	.	.
CCCCOc1ccc(C(=O)NC2CCCCN(CC)C2=O)cc1 (stereo unspecified)	.	.	-45.8	.	.	.
O=C(NCCCN1CCOCC1)c1cccnc1	7.6	8.0	2.8	8.5	-10.3	13.4
Cc1cc(/C=C\c2ccc3cc(N(C)C)ccc3[n+]2C)c(C)n1-c1ccccc1	77.0*	77.1*	.	53.4	93.7*	95.0*
CCOC(=O)c1c2c(n(-c3ccc(OC)cc3)c1C)C(=O)C(=O)c1ccccc1-2	69.1	53.5	.	17.3	9.7	97.3*
CCCC(=O)NC(c1ccc(OC)cc1)c1ccc2cccnc2c1O (stereo unspecified)	13.3	61.9*	20.0	20.4	46.8	92.3*
CC(=NNC(=S)N1CC2CCC(CC2)C1)c1ccncn1	-7.8	22.1	-12.0	20.9	85.4*	88.4*
C(=Cc1cccnc1)c1ccncc1	5.7	11.7	10.7	21.2	-0.3	-17.2
O=C(N/N=C(\c1ccccc1)c1cccnc1)c1cccc(F)c1	70.8	57.9	-6.9	48.2	94.2*	94.7*
